Source: PubChem BioAssay
Calls of active or inactive are those of the source.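 How the source made its calls, unless noted: active means normalized viability below 100% at a tested concentration; inactive means the rest.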 Numbered stars: 1 amine (or outer) side, 2 acyl side, 3 side chain; on linkers, the order of the positions; unused ones are H or OH. Bridge positions count the residues as written; N and C are the ends. Square brackets hold non-standard residues; d marks the D form. Peptide text beside a SMILES is read from it. * marks the point of attachment. X4 = NC1=N[C@@H]([C@H](N[*:1])C(=O)[*:2])C[C@H](O)N1; ΔAla(Z-3-ureido) = NC(=O)N/C=C(\N)C(=O)O; β3hOrn = NCCC[C@H](N)CC(=O)*; Dap = NC[C@H](N)C(=O)O

Assays:
[1] = viability loss with induced miR-34 in A549 – imaging, A549 dox-inducible miR-34, nuclei and caspase counts, primary screen (AID 1347080;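 active means compounds whose cell count with miR-34 switched on is under 0.7 times the count with it off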); settings: A549 miR-34 inducible, Hoechst nuclei count, 48 h
[2] = MELAS cybrid and Rieske KO viability enhancers – cell-based, MELAS cybrids, Rieske KO mouse fibroblasts, CellTiter-Glo, primary screen (AID 1508586;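 active means mean z-score across replicates of 1.96 or higher in either the MELAS or the Rieske mutant cell line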;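 further: z relative to plate mean and SD of compound and empty wells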); settings: low glucose
[3] = galactose survival enhancers in mitochondrial complex I cybrids – cell-based, galactose medium, ATP luminescence, primary screen (AID 1645843;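 active means z-score of at least 1.8 in each of two replicates, scored against plate mean and spread of sample wells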;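 further: positive z means more ATP and so rescue of galactose-driven cybrid death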); settings: complex I mutant cybrid cells, 72 h, stronger effect = higher value
[4] = target: NAD(+) hydrolase SARM1 (Homo sapiens) (UniProt Q6SZW1); assay: blocking NAD cleavage by SARM1 SAM-TIR – cell lysate, NAD-Glo luminescence (AID 1508614;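 active means compound whose remaining NAD level is above about 45 nM, limit read from the data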); settings: SAM-TIR HEK293T lysate NADase, at 1 µM, stronger effect = higher value
NAD(+) hydrolase SARM1 (Homo sapiens), sequence (Q6SZW1 whole entry, looked up): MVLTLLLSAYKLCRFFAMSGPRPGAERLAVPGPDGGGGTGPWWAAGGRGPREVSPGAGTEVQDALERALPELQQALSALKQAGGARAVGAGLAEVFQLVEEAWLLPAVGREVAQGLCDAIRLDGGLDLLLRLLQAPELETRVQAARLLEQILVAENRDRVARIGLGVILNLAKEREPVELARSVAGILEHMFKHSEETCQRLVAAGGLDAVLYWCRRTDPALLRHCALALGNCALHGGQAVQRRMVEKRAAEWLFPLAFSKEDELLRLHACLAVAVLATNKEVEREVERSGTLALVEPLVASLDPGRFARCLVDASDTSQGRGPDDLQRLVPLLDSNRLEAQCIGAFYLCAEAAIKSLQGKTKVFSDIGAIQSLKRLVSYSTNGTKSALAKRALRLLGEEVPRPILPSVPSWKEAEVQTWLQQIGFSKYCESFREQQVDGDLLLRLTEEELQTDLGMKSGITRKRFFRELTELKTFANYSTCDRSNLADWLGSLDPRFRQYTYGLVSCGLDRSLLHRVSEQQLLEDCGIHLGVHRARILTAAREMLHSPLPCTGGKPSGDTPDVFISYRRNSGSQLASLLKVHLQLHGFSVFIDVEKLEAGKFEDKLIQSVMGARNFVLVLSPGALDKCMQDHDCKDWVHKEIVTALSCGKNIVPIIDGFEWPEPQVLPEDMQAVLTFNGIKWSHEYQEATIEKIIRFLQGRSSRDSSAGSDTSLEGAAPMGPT

[5] = P. berghei load reduction in hepatocytes – cell-based, HepG2, luciferase luminescence, HepG2 viability, primary screen (AID 624349; in the data active means parasite load remaining mostly below about 12%, no sharp cut-off; inactive means mostly above about 10%;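 further: 100% = mean of DMSO negative control wells on the same plate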); settings: P. berghei liver stage in HepG2, luciferase luminescence, concentration not given here; parasite load remaining: stronger effect = lower value; viability: measured here: HepG2 viability without parasites
[6] = drug combination growth inhibition, ovarian cancer – cell-based, oncology-focused library, rucaparib conditional, profiling panel (AID 1508598); settings: patient-derived ovarian cancer cells, CellTiter-Glo viability, 144 h, stronger effect = lower value
[7] = stronger effect = lower value, cell number ratio, induced over uninduced
[8] = measured here: relative caspase fold change +Dox/-Dox
[9] = measured here: total cells with miR-34 induction, stronger effect = lower value
[10] = measured here: total cells without miR-34 induction
[11] = MELAS cybrid survival, CellTiter-Glo 48 h, stronger effect = higher value
[12] = Rieske KO mouse fibroblast survival, CellTiter-Glo 72 h

For `COc1ccc(CN2CCN(c3ncnc4sccc34)CC2=O)cc1`, the fold change [1, 7] was 0.842 (inactive), the fold change [1, 8] was 1.22 and the cell count [1, 9] was 5020. The cell count [1, 10] was 5960, the z-score [2, 11] was -0.496 (inactive) and the z-score [2, 12] was -0.343. The z-score [3] was 0.64 (inactive).

In the case of `CCOc1nc2cccc(C(=O)OCc3oc(=O)oc3C)c2n1Cc1ccc(-c2ccccc2-c2noc(=O)[nH]2)cc1`, the fold change [1, 7] is reported as 0.946 (inactive), the fold change [1, 8] is reported as 0.471 and the cell count [1, 9] is reported as 8160. The cell count [1, 10] was 8630, the z-score [2, 11] was 0.0175 (inactive) and the z-score [2, 12] was -0.018. The remaining NAD [4] was 10 nM (inactive).

In the case of `N#Cc1ccc2[nH]cc(CCCCN3CCN(c4ccc5oc(C(N)=O)cc5c4)CC3)c2c1`, the fold change [1, 7] is reported as 0.968 (inactive), the fold change [1, 8] is reported as 0.515 and the cell count [1, 9] is reported as 6440. For the same compound, the cell count [1, 10] was 6650, the z-score [2, 11] was -0.594 (inactive) and the z-score [2, 12] was -0.181. The remaining NAD [4] was 10 nM (inactive).

With `NCCC[C@H](N)CC(=O)N[C@H]1CNC(=O)[C@H]([C@H]2C[C@H](O)NC(N)=N2)NC(=O)/C(=C/NC(N)=O)NC(=O)[C@H](CO)NC(=O)[C@H](CO)NC1=O` (β3hOrn-[Dap]SS[ΔAla(Z-3-ureido)][X4]; lactam 1-C) the parasite load remaining [5] was 90.6% (inactive), the viability [5] was 75% and the fold change [1, 7] was 0.967 (inactive). It also gave a fold change [1, 8] of 0.791, a cell count [1, 9] of 9150 and a cell count [1, 10] of 9470. The z-score [2, 11] was -0.695 (inactive), the z-score [2, 12] was -0.532 and the remaining NAD [4] was 10 nM (inactive).

In the case of `NC1=NC(=O)C(=Cc2ccc(-c3ccc(C(=O)O)cc3)o2)S1`, the fold change [1, 7] is reported as 0.91 (inactive), the fold change [1, 8] is reported as 0.479 and the cell count [1, 9] is reported as 8530. The cell count [1, 10] was 9370, the z-score [2, 11] was 0.721 (inactive) and the z-score [2, 12] was -0.231. For the same compound, the z-score [3] was 0.485 (inactive).

With `Cc1ccc(NC(=O)c2ccc(CN3CCN(C)CC3)cc2)cc1Nc1nc(-c2cccnc2)cs1` the fold change [1, 7] was 0.856 (inactive), the fold change [1, 8] was 1.16 and the cell count [1, 9] was 5500. The cell count [1, 10] was 6420, the z-score [2, 11] was -0.618 (inactive) and the z-score [2, 12] was 0.938. The viability ([6]; at 0.000305 µM, OCI-C5x cells, with rucaparib 10 µM, 100% = cells with rucaparib alone) was 103% (inactive), the viability ([6]; at 0.000305 µM, OCI-C5x cells, without rucaparib) was 124% (inactive) and the viability ([6]; at 0.000305 µM, OCI-P5x cells, with rucaparib 20 µM, 100% = cells with rucaparib alone) was 105% (inactive). For the same compound, the viability ([6]; at 0.000305 µM, OCI-P5x cells, without rucaparib) was 93.4% (active), the viability ([6]; at 0.00122 µM, OCI-C5x cells, with rucaparib 10 µM, 100% = cells with rucaparib alone) was 105% (inactive) and the viability ([6]; at 0.00122 µM, OCI-C5x cells, without rucaparib) was 120% (inactive). The viability ([6]; at 0.00122 µM, OCI-P5x cells, with rucaparib 20 µM, 100% = cells with rucaparib alone) was 109% (inactive), the viability ([6]; at 0.00122 µM, OCI-P5x cells, without rucaparib) was 96.2% (active) and the viability ([6]; at 0.00488 µM, OCI-C5x cells, with rucaparib 10 µM, 100% = cells with rucaparib alone) was 112% (inactive). The viability ([6]; at 0.00488 µM, OCI-C5x cells, without rucaparib) was 129% (inactive), the viability ([6]; at 0.00488 µM, OCI-P5x cells, with rucaparib 20 µM, 100% = cells with rucaparib alone) was 102% (inactive) and the viability ([6]; at 0.00488 µM, OCI-P5x cells, without rucaparib) was 92.7% (active). The viability ([6]; at 0.0195 µM, OCI-C5x cells, with rucaparib 10 µM, 100% = cells with rucaparib alone) was 109% (inactive), the viability ([6]; at 0.0195 µM, OCI-C5x cells, without rucaparib) was 124% (inactive) and the viability ([6]; at 0.0195 µM, OCI-P5x cells, with rucaparib 20 µM, 100% = cells with rucaparib alone) was 99.3% (active). For the same compound, the viability ([6]; at 0.0195 µM, OCI-P5x cells, without rucaparib) was 85.4% (active), the viability ([6]; at 0.0781 µM, OCI-C5x cells, with rucaparib 10 µM, 100% = cells with rucaparib alone) was 100% (inactive) and the viability ([6]; at 0.0781 µM, OCI-C5x cells, without rucaparib) was 123% (inactive). For the same compound, the viability ([6]; at 0.0781 µM, OCI-P5x cells, with rucaparib 20 µM, 100% = cells with rucaparib alone) was 97% (active), the viability ([6]; at 0.0781 µM, OCI-P5x cells, without rucaparib) was 92.9% (active) and the viability ([6]; at 0.313 µM, OCI-C5x cells, with rucaparib 10 µM, 100% = cells with rucaparib alone) was 113% (inactive). The viability ([6]; at 0.313 µM, OCI-C5x cells, without rucaparib) was 124% (inactive), the viability ([6]; at 0.313 µM, OCI-P5x cells, with rucaparib 20 µM, 100% = cells with rucaparib alone) was 102% (inactive) and the viability ([6]; at 0.313 µM, OCI-P5x cells, without rucaparib) was 84.1% (active). The viability ([6]; at 1.25 µM, OCI-C5x cells, with rucaparib 10 µM, 100% = cells with rucaparib alone) was 106% (inactive), the viability ([6]; at 1.25 µM, OCI-C5x cells, without rucaparib) was 130% (inactive) and the viability ([6]; at 1.25 µM, OCI-P5x cells, with rucaparib 20 µM, 100% = cells with rucaparib alone) was 91.9% (active). For the same compound, the viability ([6]; at 1.25 µM, OCI-P5x cells, without rucaparib) was 87.9% (active), the viability ([6]; at 5 µM, OCI-C5x cells, with rucaparib 10 µM, 100% = cells with rucaparib alone) was 129% (inactive) and the viability ([6]; at 5 µM, OCI-C5x cells, without rucaparib) was 138% (inactive). The viability ([6]; at 5 µM, OCI-P5x cells, with rucaparib 20 µM, 100% = cells with rucaparib alone) was 84.2% (active) and the viability ([6]; at 5 µM, OCI-P5x cells, without rucaparib) was 82% (active).
